Measured potencies and affinities stand elsewhere.
biological target: Caspase-6 (Homo sapiens) (UniProt P55212); assay: inhibition of CASP6 peptide cleavage – biochemical, VEID-R110 fluorescence, dry powder retest, dose response (AID 743332); details: purified caspase-6, Z-VEID-R110 cleavage fluorescence; series mostly up to 35 µM; activity change, negative = inhibition: at the top concentration
Sequence (P55212 24-179 limits assumed): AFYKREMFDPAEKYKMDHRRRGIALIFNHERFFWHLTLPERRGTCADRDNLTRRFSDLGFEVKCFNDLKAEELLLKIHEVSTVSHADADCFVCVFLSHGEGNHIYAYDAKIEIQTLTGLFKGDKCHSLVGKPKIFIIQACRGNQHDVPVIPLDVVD
Sequence (P55212 194-293 limits assumed): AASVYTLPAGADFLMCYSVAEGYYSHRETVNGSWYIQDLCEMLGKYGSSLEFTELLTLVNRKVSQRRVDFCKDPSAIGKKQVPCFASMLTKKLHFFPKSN

Activity change, negative = inhibition, inactive:
O=C(c1ccc2c(c1)OCCO2)N1CCN(S(=O)(=O)c2ccccc2)CC1 6.42%
Cc1ccc(C(=O)N2CCN(S(=O)(=O)c3ccc4c(c3)OCCO4)CC2)cc1 -11%
COc1ccc(C(=O)N2CCN(S(=O)(=O)c3ccccc3)CC2)cc1 20.3%
O=C(c1ccccc1)N1CCN(S(=O)(=O)c2cccnc2)CC1 5.36%
Cc1ccc(C(=O)N2CCCN(S(=O)(=O)c3ccc(C)cc3)CC2)cc1 9.58%
O=C(c1cccnc1)N1CCN(S(=O)(=O)c2cccnc2)CC1 8.03%
O=C(c1ccoc1)N1CCN(S(=O)(=O)c2cccnc2)CC1 5.59%
Cc1ccc(C(=O)N2CCN(S(=O)(=O)c3ccccc3)CC2)o1 0.801%
O=C(c1ccccn1)N1CCN(S(=O)(=O)c2ccccc2)CC1 5.53%
O=C(C1COc2ccccc2O1)N1CCN(S(=O)(=O)c2ccccc2)CC1 (stereo not given) -3.24%
CC(=O)Nc1ccc(S(=O)(=O)N2CCN(C(=O)c3ccccc3)CC2)cc1 10.7%
Cc1ccc(C(=O)N2CCN(S(=O)(=O)c3ccc(C)cc3)CC2)cc1 4.57%
O=C(c1cccs1)N1CCN(S(=O)(=O)c2ccccc2)CC1 0.185%
Cc1ccc(S(=O)(=O)N2CCCN(C(=O)c3ccoc3)CC2)cc1 1%
Cc1ccc(S(=O)(=O)N2CCN(C(=O)C3COc4ccccc4O3)CC2)cc1 (stereo not given) 5.54%
O=C(c1ccccc1)N1CCCC(NS(=O)(=O)c2ccccc2)C1 (stereo not given) 7.3%
CC(=O)N1CCCc2cc(S(=O)(=O)N3CCN(C(=O)C4COc5ccccc5O4)CC3)ccc21 (stereo not given) 12%
Cc1cccc(C(=O)N2CCCN(S(=O)(=O)c3ccc4c(c3)OCCO4)CC2)c1 25%
[O-][n+]1c2c(nn1-c1ccccc1Cl)-c1nonc1CC2 4.6%
CC(=O)Nc1ccc(C(=O)N2CCN(S(=O)(=O)c3ccc(C)cc3)CC2)cc1 -10.9%
Cc1ccc(C(=O)N2CCN(S(=O)(=O)c3ccccc3)CC2)cc1 4.95%
Cc1ccc(S(=O)(=O)N2CCN(C(=O)c3ccccc3)CC2)cc1 8.23%
[O-][n+]1c2c(nn1-c1ccccc1)-c1nonc1CC2 4.39%
CC(=O)Nc1ccc(S(=O)(=O)N2CCN(C(=O)c3ccc(C)cc3)CC2)cc1 5.54%
COc1ccc(S(=O)(=O)N2CCN(C(=O)c3ccccc3)CC2)cc1 1.2%
Cc1ccc(S(=O)(=O)N2CCN(C(=O)c3ccco3)CC2)cc1 3.21%
O=C(c1ccc(F)cc1)N1CCCN(S(=O)(=O)c2ccc(F)cc2)CC1 5%
O=C(c1ccccc1)N1CCN(S(=O)(=O)c2ccc(Cl)cc2)CC1 3.42%
O=C(C1COc2ccccc2O1)N1CCN(S(=O)(=O)c2ccccc2F)CC1 (stereo not given) -2.1%
O=S(=O)(c1ccccc1)N1CCN(Cc2ccccc2)CC1 1.29%

Reference: PubChem BioAssay AID743332 (Broad Institute, 2014)
